A selection: hits, their analogues and other compounds. The true share with any hit is near 3.1%.
BRCA1 expr up – qHTS Assay to Identify Small Molecule Activators of BRCA1 Expression; MCF7-BRCA1-FFLuc reporter, luminescence, 48 h; response scale: scaled: vehicle 0%, 10 µM genistein 100%; Potency, µM (doses to about 46.1 µM), usual class: activators; hit rate 1.1% among 380,000; AID 624202, 2012; note: nearly all actives have a fitted effect of over 80% in size
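Reporter cells (MCF7, BRCA1 promoter-firefly luciferase) received library compounds across a concentration series for 48 h. End-point luminescence was measured and concentration-effect curves derived after normalization.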
ELG1 DNA repair – qHTS screen for small molecules that inhibit ELG1-dependent DNA repair in human embryonic kidney (HEK293T) cells expressing luciferase-tagged ELG1 | HEK293T ELG1-luciferase reporter, luminescence, 16 h; DNA damage induced by 5-fluorouridine | Potency, µM (doses to about 46.1 µM), actives largely listed as inhibitors | hit rate 2.3% among 330,000 | AID 504467, 2011; note: nearly all actives have a fitted effect of over 55% in size
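Quantitative HTS, concentration-response format. 2,000 cells/well co-treated with 5-fluorouridine and compound, 16 hr in 5% CO2 at 37 °C; ONE-Glo luminescence read after 30 min.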
Nrf2 activator – qHTS of Nrf2 Activators | AREc32 ARE-luciferase reporter (MCF7-derived line), luminescence, 24 h | Potency, µM (titrated, usually from 46.1 µM), most hits filed as activators | hit rate 0.31% among 410,000; note: nearly all actives have a fitted effect of over 65% in size
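Luciferase luminescence (Steady-Glo, 30 min at room temperature) served as the read-out of ARE activation in AREc32 cells treated with compounds for 24 hr at 37 deg C.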
IL-2 act – qHTS of IL-2 Activators | IL-2 activation reporter assay, cell-based qHTS; stimulated with anti-CD3/CD4/CD28 beads; in transgenic mouse T cells | activation, % (series mostly up to about 46 µM) | hit rate 0.065% among 360,000 | AID 652025, 2013; in the data active = activation above about 50%; inconclusive = mostly about 30% to 49%
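Readout: EGFP and DsRed signals by fluorescent plate cytometry. Unstimulated transgenic mouse T cells received compound 60 min before antibody-bead stimulation, then incubated 18 h at 37 degrees C.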
Of the large screens only hits and unclear results are named; the others gave an inactive call. Unless noted, calls come from the whole dose curve; as a rule, active = well fitted curve in the direction sought with a large enough effect; inconclusive = small, poorly fitted or top-dose-only effect, or another doubt; inactive = no such curve, though single readings can be large; an effect the other way counts as inactive or inconclusive.

Cc1cccc(C(=O)NC(=O)Nc2c(C)cc(C)nc2C)c1	BRCA1 expr up 4µM, ELG1 DNA repair inconclusive
COc1cccc(-c2csc(NC(=O)Oc3ccccc3)n2)c1	BRCA1 expr up 10µM, ELG1 DNA repair inconclusive
COc1ccc(OC)c(/C=C(/C#N)c2nc(-c3ccc(-c4ccccc4)cc3)cs2)c1	none (no result: BRCA1 expr up, ELG1 DNA repair, IL-2 act)
O=C(NC1CCCCC1)c1cnn2c1NC(=C1CC1)C=C2C(F)F	none (no result: ELG1 DNA repair, Nrf2 activator, IL-2 act)
CCN=C(Nc1ccc2c(c1)OCO2)SC1CC(=O)N(c2ccccc2F)C1=O (configuration not stated)	none
COc1ccc(-c2nnc(SCCOc3ccccc3C)o2)cc1OC	none (no result: ELG1 DNA repair, IL-2 act)
CC(C)c1ccc(NC(=O)c2cc(Br)ccc2Br)cc1	Nrf2 activator 7.1µM
CC(C)(C)n1nnnc1CN1CCN(C(c2ccccc2)c2ccccc2)CC1	ELG1 DNA repair 18µM
CCc1ccccc1NC(=O)N1CCN(Cc2nc3ccc(C)cc3o2)CC1	none (no result: ELG1 DNA repair, IL-2 act)
O=C(Nc1cc(=O)c2ccccc2o1)N1CCCCC1	ELG1 DNA repair 14.6µM
COc1ccc(C(C#N)=C2C=CC(=NO)C=C2)cc1	Nrf2 activator 1.3µM
CCCC(=O)Nc1ccc2c(c1)c1ccccc1n2CC	none
COc1ccc(-c2cc3ccc(F)cc3cn2)cc1	BRCA1 expr up inconclusive, ELG1 DNA repair inconclusive
N#C/C(=N\Nc1ccc(Cl)cc1)C(=O)c1ccsc1	ELG1 DNA repair 2.31µM
CCN(CC)CCCN(Cc1cc2cc3c(cc2[nH]c1=O)OCO3)C(=S)Nc1ccc(OC)cc1	none
O=C(Nc1cc(S(=O)(=O)N2CCOCC2)ccc1N1CCCC1)c1ccc2c(c1)S(=O)(=O)c1ccccc1C2=O	ELG1 DNA repair 10µM
c1ccc2c(c1)OCc1cn[nH]c1-2	none
Cc1cccnc1Nc1nc(-c2ccccc2)cs1	ELG1 DNA repair inconclusive, Nrf2 activator 3.2µM
COc1ccc(-n2c(=O)c3ccc(C(=O)NCc4ccc(C)cc4)cc3n(CC(=O)Nc3cccc(F)c3)c2=O)cc1	none (no result: ELG1 DNA repair, IL-2 act)
CC(=O)N1c2ccc(S(=O)(=O)N3CCC(C(=O)N4CCN(c5ccc(Cl)cc5)CC4)CC3)cc2CC1C (configuration not stated)	none
O=C(Nc1ccc(Cl)cc1)/C(=C/c1cccc(O)c1)c1nc2ccccc2s1	ELG1 DNA repair 25.9µM, Nrf2 activator inconclusive
COc1ccc(S(=O)(=O)N(CC(=O)N2CCN(c3ccccc3OC)CC2)c2ccccc2)cc1	ELG1 DNA repair 20.6µM
CCOc1ccc(/C=C2/Sc3ccc(C(=O)N4CCOCC4)cc3N(C)C2=O)cc1OC	ELG1 DNA repair 8.2µM
Cc1ccc(Cl)cc1S(=O)(=O)N1CCC(C(=O)NC2CCN(Cc3ccccc3)CC2)CC1	ELG1 DNA repair 5.2µM
O=C(Nc1cccc([N+](=O)[O-])c1)c1[nH]ncc1Cl	ELG1 DNA repair inconclusive, Nrf2 activator 5µM
COc1cccc(CSc2nc3n(n2)C(c2cccs2)C(C(=O)Nc2ccccc2C)=C(C)N3)c1 (configuration not stated)	none (no result: BRCA1 expr up, ELG1 DNA repair, IL-2 act)
CC(Nc1ccc(Br)cc1)C(=O)N/N=C/c1ccccc1OCc1ccccc1 (configuration not stated)	none
CC1Cc2nc(SCC(=O)Nc3ccc4c(c3)OCCO4)n(C)c(=O)c2S1 (configuration not stated)	none
CN(C)c1cccc(C(=O)OCCNC(=O)c2cccc(S(=O)(=O)N3CCOCC3)c2)c1	ELG1 DNA repair 7.3µM
CCN1CCN(c2nc(-c3ccccn3)nc3ccccc23)CC1	ELG1 DNA repair inconclusive
CCN(CC)S(=O)(=O)c1cccc(S(=O)(=O)N2CCCCC2)c1	none
CC(C)(CNC(=O)/C=C/c1ccc(F)cc1)CNC(=O)/C=C/c1ccc(F)cc1	ELG1 DNA repair 23µM
N#C/C(=N\Nc1ccccc1)C(N)=S	ELG1 DNA repair inconclusive
CN(C)c1ccc(N=Nc2ccc(S(N)(=O)=O)cc2)cc1	BRCA1 expr up 2µM, ELG1 DNA repair inconclusive
O=S(=O)(c1ccc(F)cc1)N1CCN(c2nc(-c3ccc(F)cc3)nc3cc(Cl)ccc23)CC1	none (no result: ELG1 DNA repair, Nrf2 activator, IL-2 act)
Cc1cccc(N(C)C(=O)CSc2nc3ncccc3o2)c1	none (no result: BRCA1 expr up, ELG1 DNA repair, IL-2 act)
CCOC(=O)CN1C(=O)S/C(=C/c2ccc3c(c2)n(C)c(=O)n3C)C1=O	BRCA1 expr up 5µM, ELG1 DNA repair inconclusive
COc1c(C(=O)NNC(=O)c2ccccc2Cl)csc1Br	BRCA1 expr up 10µM, ELG1 DNA repair inconclusive
Clc1ccc(-n2cc(-c3ccc(Br)cc3)[n+]3c2CCCCC3)cc1	ELG1 DNA repair inconclusive
O=[N+]([O-])c1ccc(-c2cc3ccccc3[nH]2)cc1	none (no result: ELG1 DNA repair, Nrf2 activator, IL-2 act)
O=C(NCc1cccs1)C1CCN(c2ccc(S(=O)(=O)N3CCOCC3)cc2Cl)CC1	ELG1 DNA repair 18µM
Nc1ncnc2c1ncn2C1OCC(O)C1O (configuration not stated)	none (no result: ELG1 DNA repair)
Clc1ccc2c(NCc3cccs3)ncnc2c1	ELG1 DNA repair inconclusive
O=C(COc1ccccc1Cl)OCc1cc(=O)n2nc(C3CCCCC3)sc2n1	none (no result: ELG1 DNA repair, IL-2 act)
COc1cc(-c2nnc(SCC(=O)N3c4ccccc4Sc4ccccc43)o2)cc(OC)c1OC	ELG1 DNA repair 7.3µM
O=C(CN1c2cccc3cccc(c23)S1(=O)=O)Nc1ccc(F)c(F)c1F	ELG1 DNA repair 23µM
CCOc1ccc(N=C(/C(C(=O)C(=O)N2CCOCC2)=C(\O)c2ccccc2)c2ccccc2)cc1	BRCA1 expr up 7.94µM, ELG1 DNA repair inconclusive
C/C(=N\Nc1ccc(Cl)c(C(=O)O)c1)c1cccc([N+](=O)[O-])c1	BRCA1 expr up 14µM, ELG1 DNA repair inconclusive
CCCSc1nnc2c(n1)OC(c1sccc1C)Nc1ccccc1-2 (configuration not stated)	none (no result: ELG1 DNA repair, IL-2 act)
O=C(Cn1c(=O)n(Cc2ccco2)c(=O)c2sc3ccccc3c21)Nc1ccc(F)cc1F	none (no result: ELG1 DNA repair, IL-2 act)
c1ccc(Oc2nc(-c3ccccn3)nc3ccccc23)cc1	ELG1 DNA repair inconclusive
C(=C\c1ccccc1)/C=N/N1CCN(Cc2ccccc2)CC1	BRCA1 expr up 11.2µM, ELG1 DNA repair inconclusive
CSc1ccc(/C=C/C(=O)N2CCCN(C)CC2)cc1	BRCA1 expr up 8.9µM, ELG1 DNA repair inconclusive
Cc1ccccc1CN1CCCN(CC(=O)Nc2ccc3c(c2)OCCO3)S1(=O)=O	none (no result: BRCA1 expr up, ELG1 DNA repair, IL-2 act)
O=C(Nc1ccccc1)c1ccc(F)c(S(=O)(=O)N2CCOCC2)c1	ELG1 DNA repair 14.6µM
CCc1ccc(N/C(N)=N/c2nc(CSc3ccccn3)cc(=O)[nH]2)cc1	ELG1 DNA repair 23µM
O=C(CC1CCCC1)Nc1ccc(Cl)c(S(=O)(=O)N2CCOCC2)c1	ELG1 DNA repair 21µM
O=[N+]([O-])c1cccc(COc2ncnc3cc([N+](=O)[O-])ccc23)c1	ELG1 DNA repair 10µM
CCCCOC(=O)c1ccc(NC(=O)Cn2nnc3sc4c(c3c2=O)CCCC4)cc1	none (no result: BRCA1 expr up, ELG1 DNA repair, IL-2 act)
